For six compounds, outcome and AC50 results are on record in PubChem BioAssay (EPA / NIEHS).

Read-out in assay [1]: Vascular endothelial growth factor receptor 2 (Homo sapiens) (UniProt P35968)
Put plainly: BSK_4H_VEGFRII: BioMAP Diversity Plus: 4H Assay for Vascular endothelial growth factor receptor 2 (VEGFR2) Biomarker Activity (AID 2283031).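 As to AC50: cell-surface VEGFR2 protein level quantified by ELISA.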 Particulars: primary human endothelial cells (HUVEC); actives raise or lower the signal. In outline:
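Primary human umbilical vein endothelial cells (4H system), 24 h exposure; cell-surface VEGFR2 measured by ELISA. Bidirectional fitting versus DMSO; cytotoxicity checked in parallel by SRB total-protein staining.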

Read-out in assay [2]: Human Leukocyte Antigen - DR isotype (HLADR), HLA-DRA (gene 3122)
Put plainly: BSK_BE3C_HLADR: BioMAP Diversity Plus: BE3C Assay for Human Leukocyte Antigen - DR isotype (HLADR) Biomarker Activity (AID 2283032). The conditions noted are these: primary human bronchial epithelial cells; actives raise or lower the signal. In outline: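 ELISA read-out of HLA-DR on human lung bronchial epithelial primary cells, measured 24 h post-dosing. Both increases and decreases were scored relative to DMSO vehicle.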

Read-out in assay [3]: Vascular cell adhesion molecule 1 (VCAM1), VCAM1 (gene 7412)
Description: BSK_4H_VCAM1: BioMAP Diversity Plus: 4H Assay for Vascular cell adhesion molecule 1 (VCAM1) Biomarker Activity (AID 2283033).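 As to outcome: cell-surface VCAM-1 protein measured by ELISA.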 Particulars: primary human endothelial cells (HUVEC); actives raise or lower the signal. In outline:
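ELISA read-out of VCAM-1 on human umbilical vein endothelium 24 hours after chemical dosing; gain or loss of signal was fitted relative to DMSO, with sulforhodamine B staining of parallel cultures flagging overt cytotoxicity.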

Read-out in assay [4]: Interferon-gamma inducible Protein 10 (IP10), CXCL10 (gene 3627)
Description: BSK_BE3C_IP10: BioMAP Diversity Plus: BE3C Assay for Interferon-gamma inducible Protein 10 (IP10) Biomarker Activity (AID 2283034). Particulars: primary human bronchial epithelial cells; actives raise or lower the signal. In outline: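 Chemical is dosed onto human lung bronchial epithelial primary cells, cultures are incubated 24 h, and IP-10 is then quantified by ELISA. Gain or loss of signal is fitted in both directions relative to DMSO.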

Read-out in assay [5]: Monokine induced gamma interferon (MIG), CXCL9 (gene 4283)
Description: BSK_BE3C_MIG: BioMAP Diversity Plus: BE3C Assay for Monokine induced gamma interferon (MIG) Biomarker Activity (AID 2283035). Particulars: primary human bronchial epithelial cells; actives raise or lower the signal. In outline:
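MIG level was determined by ELISA after 24 h chemical treatment of primary human bronchial epithelial cells. Values were fitted bidirectionally with DMSO as the negative control and activity baseline.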

Read-out in assay [6]: Transforming growth factor beta 1 (TGFb1), TGFB1 (gene 7040)
Description: BSK_BE3C_TGFb1: BioMAP Diversity Plus: BE3C Assay for Transforming growth factor beta 1 (TGFb1) Biomarker Activity (AID 2283036;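 as to outcome: TGF-b1 protein level measured by ELISA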). The conditions noted are these: primary human bronchial epithelial cells; actives raise or lower the signal. The gist of the method: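 Primary human lung bronchial epithelial cells; compound exposure 24 h; TGF-b1 by ELISA; bidirectional fit, DMSO baseline. Parallel SRB total-protein staining for cytotoxicity.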

Read-out in assay [7]: Plasminogen activator inhibitor-1 (PAI1), SERPINE1 (gene 5054)
Description: BSK_BE3C_PAI1: BioMAP Diversity Plus: BE3C Assay for Plasminogen activator inhibitor-1 (PAI1) Biomarker Activity (AID 2283037). Particulars: primary human bronchial epithelial cells; actives raise or lower the signal. In outline:
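Primary human lung bronchial epithelial cells; chemical dosing; 24 h; PAI-1 measured by ELISA; bidirectional fit referenced to DMSO as negative control.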

Read-out in assay [8]: urokinase plasminogen activator (uPA), PLAU (gene 5328)
Put plainly: BSK_BE3C_uPA: BioMAP Diversity Plus: BE3C Assay for urokinase plasminogen activator (uPA) Biomarker Activity (AID 2283038).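 As to outcome: uPA protein level quantified by ELISA in cell cultures; uPA read one day after compound addition.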 The conditions noted are these: primary human bronchial epithelial cells; actives raise or lower the signal. The gist of the method: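 Primary human bronchial epithelial cells, uPA measured by ELISA 24 h after dosing. Bidirectional change relative to DMSO; cytotoxicity checked in parallel cultures by sulforhodamine B total-protein staining.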

Read-out in assay [9]: Urokinase-type plasminogen activator receptor (uPAR), PLAUR (gene 5329)
Description: BSK_BE3C_uPAR: BioMAP Diversity Plus: BE3C Assay for Urokinase-type plasminogen activator receptor (uPAR) Biomarker Activity (AID 2283039).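 As to outcome: uPAR protein level measured by ELISA on the cells; cells exposed to compound for one day before measurement.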 The conditions noted are these: primary human bronchial epithelial cells; actives raise or lower the signal. The gist of the method:
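Human bronchial epithelial primary cells; chemical exposure 24 h; uPAR by ELISA; bidirectional fit vs DMSO control.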

Read-out in assay [10]: Interleukin-6 (IL6), IL6 (gene 3569)
Description: BSK_CASM3C_IL6: BioMAP Diversity Plus: CASM3C Assay for Interleukin-6 (IL6) Biomarker Activity for (AID 2283040). Particulars: primary human coronary artery smooth muscle cells; actives raise or lower the signal.

Read-out in assay [11]: Tissue plasminogen activator (tPA), PLAT (gene 5327)
Put plainly: BSK_BE3C_tPA: BioMAP Diversity Plus: BE3C Assay for Tissue plasminogen activator (tPA) Biomarker Activity (AID 2283041).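 As to outcome: tPA level quantified by ELISA one day after compound addition.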 Particulars: primary human bronchial epithelial cells; actives raise or lower the signal. The gist of the method: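 Primary human lung bronchial epithelial cultures receive test chemical; after 24 h, tPA is quantified by ELISA, and gain or loss of signal is fitted bidirectionally relative to DMSO baseline.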

Read-out in assay [12]: Interleukin-8 (IL8), CXCL8 (gene 3576)
Description: BSK_CASM3C_IL8: BioMAP Diversity Plus: CASM3C Assay for Interleukin-8 (IL8) Biomarker Activity (AID 2283042).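 Also: IL-8 protein level quantified by ELISA.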 The conditions noted are these: primary human coronary artery smooth muscle cells; actives raise or lower the signal.

Read-out in assay [13]: Human Leukocyte Antigen - DR isotype (HLADR), HLA-DRA (gene 3122)
Put plainly: BSK_CASM3C_HLADR: BioMAP Diversity Plus: CASM3C Assay for Human Leukocyte Antigen - DR isotype (HLADR) Biomarker Activity (AID 2283043).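 Also: cell-surface HLA-DR protein level quantified by ELISA.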 Particulars: primary human coronary artery smooth muscle cells; actives raise or lower the signal.

Read-out in assay [14]: Macrophage colony-stimulating factor (MCSF), CSF1 (gene 1435)
Description: BSK_CASM3C_MCSF: BioMAP Diversity Plus: CASM3C Assay for Macrophage colony-stimulating factor (MCSF) Biomarker Activity (AID 2283044).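 Also: M-CSF protein amount quantified by ELISA after 24 h exposure.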 Particulars: primary human coronary artery smooth muscle cells; actives raise or lower the signal.

Read-out in assay [15]: Low-density lipoprotein receptor (LDLR), LDLR (gene 3949)
Description: BSK_CASM3C_LDLR: BioMAP Diversity Plus: CASM3C Assay for Low-density lipoprotein receptor (LDLR) Biomarker Activity (AID 2283045).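 Also: LDLR protein level on the cell surface quantified by ELISA.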 The conditions noted are these: primary human coronary artery smooth muscle cells; actives raise or lower the signal.

Read-out in assay [16]: Monocyte Chemoattractant Protein-1 (MCP1), CCL2 (gene 6347)
Put plainly: BSK_CASM3C_MCP1: BioMAP Diversity Plus: CASM3C Assay for Monocyte Chemoattractant Protein-1 (MCP1) Biomarker Activity (AID 2283046).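 Also: MCP-1 level quantified by ELISA 24 h after dosing.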 The conditions noted are these: primary human coronary artery smooth muscle cells; actives raise or lower the signal.

A short description of assay [17]: BSK_CASM3C_Proliferation: Cell Proliferation Assessment in the BioMAP Diversity Plus: CASM3C Assay (AID 2283047).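 Also: sulforhodamine B total protein stain as relative cell number at 560 nm; sub-confluent cells exposed 48 h before staining; fitted both ways against DMSO so gain or loss of cell number.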 Particulars: primary human coronary artery smooth muscle cells.
Read-out in assay [18]: Monokine induced gamma interferon (MIG), CXCL9 (gene 4283)
Description: BSK_CASM3C_MIG: BioMAP Diversity Plus: CASM3C Assay for Monokine induced gamma interferon (MIG) Biomarker Activity (AID 2283048).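 Also: MIG protein level measured by ELISA.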 Particulars: primary human coronary artery smooth muscle cells; actives raise or lower the signal.

Read-out in assay [19]: serum amyloid A (SAA), SAA1 (gene 6288)
Put plainly: BSK_CASM3C_SAA: BioMAP Diversity Plus: CASM3C Assay for serum amyloid A (SAA) Biomarker Activity (AID 2283049).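 Also: SAA protein level quantified by ELISA.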 Particulars: primary human coronary artery smooth muscle cells; actives raise or lower the signal.

Assay [20] is described as follows: BSK_CASM3C_SRB: Viability Assessment in the BioMAP Diversity Plus: CASM3C Assay (AID 2283050).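 Also: total protein by SRB staining as cytotoxicity measure in parallel cultures.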 The conditions noted are these: primary human coronary artery smooth muscle cells.

The source made the active and inactive calls. The calls were made as follows: active = hit-call score of the fitted dose curve at least 0.9, where 1 is the maximum; inactive = score below 0.9.

Regarding `CNC(=O)Oc1ccccc1OC(C)C`, the outcome in assay [1], in assay [2], in assay [3], in assay [4], in assay [5] and in assay [6] was inactive. The outcome in [7], in assay [8], in assay [9], in [10], in [11] and in assay [12] was inactive. For the same compound, the result in [13], in assay [14], in assay [15], in [16], in assay [17] and in [18] was inactive. Besides, the outcome in [19] and in assay [20] was inactive.
Turning to `N#Cc1c(Cl)c(Cl)c(Cl)c(C#N)c1Cl`, the AC50 in [1] is 1.44 µM (active); in assay [2], 1.7 µM (active); in [3] it was 1.16 µM (active); in assay [4], 2.35 µM (active); in assay [5], 3.01 µM (active); in assay [6] it was 3.94 µM (active). In addition, the AC50 in [7] is 2.5 µM (active); in [8], 1.69 µM (active); in assay [9] it was 3.98 µM (active); in assay [10] it was 3.56 µM (active); in assay [11], 3.97 µM (active); in [12], 3.36 µM (active). The AC50 was 6.09 µM (active) in assay [13]; 3.31 µM (active) in assay [14]; 3.56 µM (active) in assay [16]; 0.148 µM (active) in [17]; 2.14 µM (active) in assay [18]; 4.82 µM (active) in assay [19]. Besides, the half-maximal activity concentration (AC50) in assay [20] is 2 µM (active). Besides, the outcome in assay [15] was inactive.
For `CC(C)OC(=O)Nc1cccc(Cl)c1`, the outcome in [1], in [2], in assay [3], in assay [4], in assay [5] and in assay [6] was inactive. The outcome in assay [7], in [8], in assay [9], in [10], in assay [11] and in assay [12] was inactive. Moreover, the result in assay [13], in assay [14], in [15], in [16], in assay [17] and in assay [18] was inactive. In addition, the result in assay [19] and in assay [20] was inactive.
`O=C(NC(=O)c1c(F)cccc1F)Nc1ccc(OC(F)(F)C(F)OC(F)(F)F)c(Cl)c1` (centres undefined): the result in assay [1], in assay [3], in assay [4], in assay [5], in assay [7] and in assay [8] was inactive. In addition, the result in [9], in assay [10], in [11], in assay [12], in assay [13] and in assay [14] was inactive. Besides, the outcome in assay [15], in assay [16], in [17], in [18], in assay [19] and in assay [20] was inactive. In addition, the concentration at half-maximal activity (AC50) in assay [2] is 7.82 µM (active); in [6] it was 0.235 µM (active).
With `CCN(CC)C(=O)SCc1ccc(Cl)cc1`, the result in assay [1], in assay [2], in assay [3], in assay [4], in [5] and in assay [6] was inactive. Moreover, the outcome in assay [7], in assay [8], in assay [9], in assay [10], in [11] and in [12] was inactive. Further, the outcome in [13], in [14], in assay [15], in assay [16], in assay [18] and in [19] was inactive. In [20], the outcome was inactive. For the same compound, in assay [17], the AC50 was 16.4 µM (active).
Turning to `Clc1ccccc1-c1nnc(-c2ccccc2Cl)nn1`, the result in assay [1], in assay [2], in assay [3], in [4], in assay [5] and in assay [7] was inactive. Moreover, the outcome in [8], in assay [9], in assay [10], in [11], in [12] and in [13] was inactive. Besides, the outcome in assay [14], in assay [15], in [16], in [18], in assay [19] and in assay [20] was inactive. Also, in assay [6], the AC50 was 32.5 µM (active).
